Measured values published in PubChem BioAssay (EPA / NIEHS).
Results filed as inconclusive are left out. Activity calls are given as the source filed them. How the source made its calls, unless noted: active means hit-call score of the fitted dose curve at least 0.9, where 1 is the maximum; inconclusive means response in the unintended direction; inactive means score below 0.9.

Assays:
[1] = BSK_4H_Eotaxin3: BioMAP Diversity Plus: 4H Assay for Eotaxin 3 Biomarker Activity (AID 2283000; active means hit-call score of the fitted dose curve at least 0.9, where 1 is the maximum; inactive means score below 0.9); conditions: primary human endothelial cells (HUVEC); actives raise or lower the signal
Method in brief: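 ELISA quantitation of CCL26 (Eotaxin-3) protein from chemically dosed human vascular endothelial cells at 24 h; increases and decreases both scored relative to DMSO-treated baseline.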

[2] = target: human Peroxisome Proliferator-activated Receptor delta (PPARd), PPARD (gene 5467) (UniProt Q03181); assay: ATG_PPARd_TRANS: Attagene TRANS-FACTORIAL HepG2 Assay for human Peroxisome Proliferator-activated Receptor delta (PPARd) (AID 2283002)
Method in brief: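 Transient HepG2 transfection (multiple GAL4-UAS RTUs, chimeric receptor-Gal4); 24 h dosing; total RNA → oligo(dT) RT → PCR → 6-FAM primer extension → HpaI cut → CE. Positive direction vs DMSO.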

[3] = read-out: Intercellular Adhesion Molecule 1 (ICAM1), ICAM1 (gene 3383); assay: BSK_3C_ICAM1: BioMAP Diversity Plus: 3C Assay for Intercellular Adhesion Molecule 1 (ICAM1) Biomarker Activity (AID 2283003; active means hit-call score of the fitted dose curve at least 0.9, where 1 is the maximum; inactive means score below 0.9); conditions: primary human endothelial cells (HUVEC); actives raise or lower the signal
Method in brief: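 Chemicals are dosed onto primary human umbilical vein endothelium (3C system). After 24 h, ICAM-1 is measured by ELISA, and responses are fitted bidirectionally relative to DMSO.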

[4] = BSK_3C_Proliferation: Cell Proliferation Assessment in the BioMAP Diversity Plus: 3C Assay (AID 2283006; active means hit-call score of the fitted dose curve at least 0.9, where 1 is the maximum; inactive means score below 0.9;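 on AC50: potency may reflect either rise or fall in cell number versus DMSO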); conditions: primary human endothelial cells (HUVEC)
Method in brief: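 Cells (human umbilical vein endothelial, sub-confluent) receive test chemical; after 48 h they are fixed in 10% trichloroacetic acid, stained with 0.1% SRB and read at 560 nm. Activity is referenced to DMSO, fitting increases and decreases.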

[5] = target: Peroxisome proliferator-activated receptor gamma (Homo sapiens) (UniProt P37231); assay: ATG_PPARg_TRANS: Attagene TRANS-FACTORIAL HepG2 Assay for human Peroxisome Proliferator-activated Receptor-gamma (PPARg) (AID 2283007)
Method in brief: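 After 24 h of chemical exposure, transfected HepG2 cells carrying PPARγ-Gal4 chimera reporter constructs are lysed for RNA. Reporter transcripts are measured by RT-PCR and capillary electrophoresis with fluorescent labelling, and gain of signal is fitted versus DMSO.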

[6] = target: Nuclear receptor subfamily 1 group I member 2 (Homo sapiens) (UniProt O75469); assay: ATG_PXR_TRANS: Attagene TRANS-FACTORIAL HepG2 Assay for human Pregnane X Receptor (PXR) (AID 2283008)
Method in brief: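 HepG2 transfected (FuGene 6) with GAL4-UAS reporter units + PXR-Gal4 chimera; dosed 24 h. Total RNA → oligo(dT) RT → PCR → 6-FAM primer extension → HpaI cut → CE. Gain-of-signal vs DMSO.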

[7] = target: Retinoic acid receptor RXR-alpha (Homo sapiens) (UniProt P19793); assay: ATG_RXRa_TRANS: Attagene TRANS-FACTORIAL HepG2 Assay for human Retinoid X Receptor alpha (RXRa) (AID 2283012)
Method in brief: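 Measures exogenous chimeric NR-GAL4 activity in transfected HepG2 liver cells after 24 h of dosing. Induced reporter mRNA was detected by RT-PCR with capillary electrophoresis, and gain of signal was analysed against DMSO.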

[8] = target: human Retinoid X Receptor beta (RXRb), RXRB (gene 6257) (UniProt P28702); assay: ATG_RXRb_TRANS: Attagene TRANS-FACTORIAL HepG2 Assay for human Retinoid X Receptor beta (RXRb) (AID 2283013)
Method in brief: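 Chimeric receptor-Gal4 activity was assessed in transiently transfected human HepG2 cells after 24 h exposure. Transcripts from GAL4-UAS reporters were quantified by fluorescent RT-PCR and capillary electrophoresis, with DMSO as negative control and baseline.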

[9] = read-out: E-selectin (Homo sapiens) (UniProt P16581); assay: BSK_3C_Eselectin: BioMAP Diversity Plus: 3C Assay for Eselectin Biomarker Activity (AID 2283015; active means hit-call score of the fitted dose curve at least 0.9, where 1 is the maximum; inactive means score below 0.9); conditions: primary human endothelial cells (HUVEC); actives raise or lower the signal
Method in brief: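 Endpoint derived by bidirectional fitting against DMSO vehicle; signal is ELISA-detected E-selectin from primary HUVEC at 24 h post-dosing, with parallel SRB staining (0.1% SRB, 560 nm) flagging cytotoxicity.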

[10] = read-out: Interleukin-1 alpha (IL1a), IL1A (gene 3552); assay: BSK_BE3C_IL1a: BioMAP Diversity Plus: BE3C Assay for Interleukin-1 alpha (IL1a) Biomarker Activity (AID 2283016; active means hit-call score of the fitted dose curve at least 0.9, where 1 is the maximum; inactive means score below 0.9); conditions: primary human bronchial epithelial cells; actives raise or lower the signal
Method in brief: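 Signal from IL-1a ELISA, taken 24 h after chemical dosing of human bronchial epithelial cells, is compared with DMSO as baseline using bidirectional curve fitting.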

[11] = read-out: Monocyte Chemoattractant Protein-1 (MCP1), CCL2 (gene 6347); assay: BSK_3C_MCP1: BioMAP Diversity Plus: 3C Assay for Monocyte Chemoattractant Protein-1 (MCP1) Biomarker Activity (AID 2283017; active means hit-call score of the fitted dose curve at least 0.9, where 1 is the maximum; inactive means score below 0.9); conditions: primary human endothelial cells (HUVEC); actives raise or lower the signal
Method in brief: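 Using human vascular primary endothelium, researchers measured MCP-1 by ELISA 24 h after treatment, with DMSO serving as negative control for bidirectional fitting.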

[12] = read-out: Human Leukocyte Antigen - DR isotype (HLADR), HLA-DRA (gene 3122); assay: BSK_3C_HLADR: BioMAP Diversity Plus: 3C Assay for Human Leukocyte Antigen - DR isotype (HLADR) Biomarker Activity (AID 2283019; active means hit-call score of the fitted dose curve at least 0.9, where 1 is the maximum; inactive means score below 0.9); conditions: primary human endothelial cells (HUVEC); actives raise or lower the signal
Method in brief: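 Compound added to primary HUVEC cultures, 24 h incubation, then HLA-DR determined by ELISA; endpoint derived by bidirectional fitting relative to DMSO negative control.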

[13] = target: human RAR-related Orphan Receptor gamma (RORg), RORC (gene 6097) (UniProt P51449); assay: ATG_RORg_TRANS: Attagene TRANS-FACTORIAL HepG2 Assay for human RAR-related Orphan Receptor gamma (RORg) (AID 2283011)
Method in brief: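 Chimeric RORg-Gal4 transactivation in transfected HepG2; 24 h exposure; RT-PCR/capillary electrophoresis readout of reporter mRNA, DMSO baseline.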

[14] = target: human Thyroid Receptor alpha (THRa1), THRA (gene 7067) (UniProt P10827); assay: ATG_THRa1_TRANS: Attagene TRANS-FACTORIAL HepG2 Assay for human Thyroid Receptor alpha (THRa1) (AID 2283014)
Method in brief: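 Measured here is mRNA from a GAL4-UAS reporter in transfected HepG2 cells carrying a Gal4-fused receptor, 24 h post-dose. DMSO served as negative control and baseline.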

[15] = target: Retinoic acid receptor alpha (Homo sapiens) (UniProt P10276); assay: ATG_RARa_TRANS: Attagene TRANS-FACTORIAL HepG2 Assay for human Retinoic Acid Receptor alpha (RARa) (AID 2283005)
Method in brief: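 Reporter transcripts, measured by RT-PCR with fluorescent labeling and capillary electrophoresis after 24 h dosing, reflect activity of an exogenous human RARa–GAL4 fusion in transiently transfected HepG2. Fitted for increase relative to DMSO.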

[16] = target: human Retinoic Acid Receptor gamma (RARg), RARG (gene 5916) (UniProt P13631); assay: ATG_RARg_TRANS: Attagene TRANS-FACTORIAL HepG2 Assay for human Retinoic Acid Receptor gamma (RARg) (AID 2283009)
Method in brief: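 TRANS format measured activity of exogenous NR-GAL4 fusion (RARg) in transfected HepG2 liver cells after 24 h dosing. Induced reporter RNA was detected by RT-PCR/capillary electrophoresis fluorescence, analysed in the positive direction against DMSO.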

[17] = target: human RAR-related Orphan Receptor beta (RORb), RORB (gene 6096) (UniProt Q92753); assay: ATG_RORb_TRANS: Attagene TRANS-FACTORIAL HepG2 Assay for human RAR-related Orphan Receptor beta (RORb) (AID 2283010)
Method in brief: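 Transfect HepG2 with multiple GAL4-UAS reporter transcription units; dose chemicals for 24 h; isolate RNA, reverse-transcribe and PCR-amplify reporter sequences; label, digest and resolve fragments by capillary electrophoresis; fit increases relative to DMSO.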

[18] = target: human Peroxisome Proliferator-activated Receptor alpha (PPARa), PPARA (gene 5465) (UniProt Q07869); assay: ATG_PPARa_TRANS: Attagene TRANS-FACTORIAL HepG2 Assay for human Peroxisome Proliferator-activated Receptor alpha (PPARa) (AID 2283001)
Method in brief: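 Reporter transcripts quantified by RT-PCR plus capillary electrophoresis after 24 h treatment, fitted upward relative to DMSO. Cells: human HepG2 transiently carrying multiple GAL4-UAS reporter units driven by NR-Gal4 chimeras.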

[19] = target: human Retinoic Acid Receptor beta (RARb), RARB (gene 5915) (UniProt P10826); assay: ATG_RARb_TRANS: Attagene TRANS-FACTORIAL HepG2 Assay for human Retinoic Acid Receptor beta (AID 2283004)
Method in brief: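 Fluorescent capillary-electrophoresis detection of GAL4-UAS reporter mRNA defines the endpoint, with induction over DMSO-treated wells scored as activity. Transiently transfected human hepatoma HepG2 cells expressing exogenous NR–Gal4 proteins are exposed to test chemicals for 24 h.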

[20] = read-out: Monocyte Chemoattractant Protein-1 (MCP1), CCL2 (gene 6347); assay: BSK_4H_MCP1: BioMAP Diversity Plus: 4H Assay for Monocyte Chemoattractant Protein-1 (MCP1) Biomarker Activity (AID 2283018; active means hit-call score of the fitted dose curve at least 0.9, where 1 is the maximum; inactive means score below 0.9); conditions: primary human endothelial cells (HUVEC); actives raise or lower the signal
Method in brief: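 Endothelial cells from umbilical vein were treated with test chemical, then after 24 h MCP-1 levels were quantified by ELISA; endpoint values came from bidirectional fitting with DMSO as baseline of activity.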

Measured: AC50

Chain of Retinoic acid receptor RXR-alpha (Homo sapiens) (P19793 whole entry, looked up, the tested form may be a part): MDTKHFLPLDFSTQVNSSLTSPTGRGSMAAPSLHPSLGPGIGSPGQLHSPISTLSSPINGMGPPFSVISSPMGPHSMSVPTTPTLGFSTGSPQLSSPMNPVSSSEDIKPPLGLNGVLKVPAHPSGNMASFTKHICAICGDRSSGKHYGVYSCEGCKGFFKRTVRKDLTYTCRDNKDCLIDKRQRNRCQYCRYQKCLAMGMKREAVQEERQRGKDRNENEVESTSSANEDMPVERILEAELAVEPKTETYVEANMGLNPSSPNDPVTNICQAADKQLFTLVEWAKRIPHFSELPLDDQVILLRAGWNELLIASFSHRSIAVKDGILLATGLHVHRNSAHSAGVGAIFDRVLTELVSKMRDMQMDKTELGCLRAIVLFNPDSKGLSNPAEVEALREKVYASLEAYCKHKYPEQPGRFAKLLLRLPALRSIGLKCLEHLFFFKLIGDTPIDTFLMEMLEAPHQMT
Chain of E-selectin (Homo sapiens) (P16581 whole entry, looked up): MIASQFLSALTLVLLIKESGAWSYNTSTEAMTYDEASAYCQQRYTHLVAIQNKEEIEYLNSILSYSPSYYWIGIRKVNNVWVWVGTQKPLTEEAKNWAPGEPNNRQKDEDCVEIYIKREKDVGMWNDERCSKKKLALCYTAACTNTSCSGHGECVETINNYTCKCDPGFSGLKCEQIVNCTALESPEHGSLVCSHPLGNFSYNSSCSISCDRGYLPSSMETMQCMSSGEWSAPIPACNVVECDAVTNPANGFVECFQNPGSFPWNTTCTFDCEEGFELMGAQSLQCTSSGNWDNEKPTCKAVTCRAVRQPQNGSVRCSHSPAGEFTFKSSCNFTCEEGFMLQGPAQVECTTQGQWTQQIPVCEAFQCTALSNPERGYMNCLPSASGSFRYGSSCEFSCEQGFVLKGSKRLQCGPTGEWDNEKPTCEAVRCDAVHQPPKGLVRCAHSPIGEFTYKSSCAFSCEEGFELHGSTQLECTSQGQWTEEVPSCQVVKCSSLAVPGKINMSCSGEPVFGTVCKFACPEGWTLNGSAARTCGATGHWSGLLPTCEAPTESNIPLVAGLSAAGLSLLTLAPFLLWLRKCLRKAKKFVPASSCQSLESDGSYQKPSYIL
Chain of human Retinoid X Receptor beta (RXRb), RXRB (gene 6257) (P28702 whole entry, looked up, the tested form may be a part): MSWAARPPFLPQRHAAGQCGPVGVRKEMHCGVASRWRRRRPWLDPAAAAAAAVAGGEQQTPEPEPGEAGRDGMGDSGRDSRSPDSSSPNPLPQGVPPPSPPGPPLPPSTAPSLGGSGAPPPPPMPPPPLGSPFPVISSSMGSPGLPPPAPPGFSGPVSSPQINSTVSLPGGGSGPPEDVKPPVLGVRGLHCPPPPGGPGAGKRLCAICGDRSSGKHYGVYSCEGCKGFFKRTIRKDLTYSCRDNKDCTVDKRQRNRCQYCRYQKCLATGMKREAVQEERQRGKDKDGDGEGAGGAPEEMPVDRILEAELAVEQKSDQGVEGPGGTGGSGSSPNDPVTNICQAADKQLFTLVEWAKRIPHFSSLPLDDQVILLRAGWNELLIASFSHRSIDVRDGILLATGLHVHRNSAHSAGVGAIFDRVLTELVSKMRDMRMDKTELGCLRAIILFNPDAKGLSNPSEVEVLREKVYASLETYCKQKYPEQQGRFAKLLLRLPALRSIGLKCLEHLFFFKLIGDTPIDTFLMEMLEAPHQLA
Chain of human Retinoic Acid Receptor beta (RARb), RARB (gene 5915) (P10826 whole entry, looked up, the tested form may be a part): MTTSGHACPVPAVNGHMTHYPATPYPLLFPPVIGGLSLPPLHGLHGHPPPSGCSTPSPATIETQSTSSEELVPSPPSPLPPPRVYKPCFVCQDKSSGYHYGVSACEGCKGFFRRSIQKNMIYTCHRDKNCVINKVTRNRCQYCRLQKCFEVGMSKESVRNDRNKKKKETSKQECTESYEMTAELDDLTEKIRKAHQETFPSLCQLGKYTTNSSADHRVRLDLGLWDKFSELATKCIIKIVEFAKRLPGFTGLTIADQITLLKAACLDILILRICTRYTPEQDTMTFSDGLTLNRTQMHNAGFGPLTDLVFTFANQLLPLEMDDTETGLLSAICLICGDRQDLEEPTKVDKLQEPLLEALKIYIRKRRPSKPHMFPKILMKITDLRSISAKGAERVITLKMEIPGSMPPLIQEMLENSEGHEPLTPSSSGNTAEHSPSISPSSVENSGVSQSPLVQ
Chain of human RAR-related Orphan Receptor gamma (RORg), RORC (gene 6097) (P51449 whole entry, looked up, the tested form may be a part): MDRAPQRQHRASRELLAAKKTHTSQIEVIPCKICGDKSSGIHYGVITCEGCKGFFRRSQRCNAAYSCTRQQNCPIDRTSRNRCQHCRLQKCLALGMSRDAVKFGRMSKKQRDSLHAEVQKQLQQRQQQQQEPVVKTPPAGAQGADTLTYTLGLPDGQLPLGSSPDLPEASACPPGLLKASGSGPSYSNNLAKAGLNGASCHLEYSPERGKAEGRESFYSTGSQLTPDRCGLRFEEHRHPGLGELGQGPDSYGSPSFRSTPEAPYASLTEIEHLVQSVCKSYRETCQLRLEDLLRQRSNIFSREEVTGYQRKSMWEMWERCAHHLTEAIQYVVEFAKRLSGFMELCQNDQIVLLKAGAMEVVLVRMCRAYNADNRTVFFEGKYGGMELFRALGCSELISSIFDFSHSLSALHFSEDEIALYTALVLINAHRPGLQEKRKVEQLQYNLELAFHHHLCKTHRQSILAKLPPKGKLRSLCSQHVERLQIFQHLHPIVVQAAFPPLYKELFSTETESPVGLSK
Chain of human RAR-related Orphan Receptor beta (RORb), RORB (gene 6096) (Q92753 whole entry, looked up, the tested form may be a part): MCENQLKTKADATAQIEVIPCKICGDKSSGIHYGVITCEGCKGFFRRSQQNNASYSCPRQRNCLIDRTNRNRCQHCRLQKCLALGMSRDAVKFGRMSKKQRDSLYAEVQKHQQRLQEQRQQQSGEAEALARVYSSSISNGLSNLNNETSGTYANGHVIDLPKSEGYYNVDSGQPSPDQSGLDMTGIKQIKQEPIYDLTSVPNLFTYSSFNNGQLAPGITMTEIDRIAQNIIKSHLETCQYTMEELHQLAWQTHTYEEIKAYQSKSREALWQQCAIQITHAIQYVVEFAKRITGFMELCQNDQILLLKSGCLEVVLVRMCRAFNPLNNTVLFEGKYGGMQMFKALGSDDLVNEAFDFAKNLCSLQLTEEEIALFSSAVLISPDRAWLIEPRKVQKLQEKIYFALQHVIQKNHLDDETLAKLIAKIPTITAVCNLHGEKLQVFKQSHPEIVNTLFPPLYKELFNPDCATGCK
Chain of human Retinoic Acid Receptor gamma (RARg), RARG (gene 5916) (P13631 whole entry, looked up, the tested form may be a part): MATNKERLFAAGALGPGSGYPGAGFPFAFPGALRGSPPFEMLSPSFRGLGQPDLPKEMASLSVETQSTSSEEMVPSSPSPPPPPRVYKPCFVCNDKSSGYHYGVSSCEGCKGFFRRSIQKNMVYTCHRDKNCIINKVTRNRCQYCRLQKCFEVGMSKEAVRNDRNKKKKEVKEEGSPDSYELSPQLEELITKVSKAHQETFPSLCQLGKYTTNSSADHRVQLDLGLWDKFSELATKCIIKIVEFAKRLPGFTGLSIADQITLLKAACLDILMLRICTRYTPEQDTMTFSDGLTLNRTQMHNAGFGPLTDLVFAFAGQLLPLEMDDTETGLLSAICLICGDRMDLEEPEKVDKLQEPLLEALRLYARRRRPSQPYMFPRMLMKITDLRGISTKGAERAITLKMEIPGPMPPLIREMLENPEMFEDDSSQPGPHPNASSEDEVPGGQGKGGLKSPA
Chain of human Thyroid Receptor alpha (THRa1), THRA (gene 7067) (P10827 whole entry, looked up, the tested form may be a part): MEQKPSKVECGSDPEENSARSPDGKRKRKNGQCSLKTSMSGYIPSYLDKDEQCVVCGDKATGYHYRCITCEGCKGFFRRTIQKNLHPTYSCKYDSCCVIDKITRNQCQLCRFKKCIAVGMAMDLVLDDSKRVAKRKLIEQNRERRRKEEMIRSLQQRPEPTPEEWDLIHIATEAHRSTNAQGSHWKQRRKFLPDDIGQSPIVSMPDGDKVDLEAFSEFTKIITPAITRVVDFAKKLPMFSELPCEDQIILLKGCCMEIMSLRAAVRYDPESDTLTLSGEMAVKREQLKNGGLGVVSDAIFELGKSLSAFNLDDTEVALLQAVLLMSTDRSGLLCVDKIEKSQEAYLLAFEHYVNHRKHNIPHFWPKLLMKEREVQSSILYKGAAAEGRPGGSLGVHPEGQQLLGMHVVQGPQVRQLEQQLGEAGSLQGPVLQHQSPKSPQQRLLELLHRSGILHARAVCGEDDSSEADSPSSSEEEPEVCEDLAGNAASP
Chain of Nuclear receptor subfamily 1 group I member 2 (Homo sapiens) (O75469 whole entry, looked up, the tested form may be a part): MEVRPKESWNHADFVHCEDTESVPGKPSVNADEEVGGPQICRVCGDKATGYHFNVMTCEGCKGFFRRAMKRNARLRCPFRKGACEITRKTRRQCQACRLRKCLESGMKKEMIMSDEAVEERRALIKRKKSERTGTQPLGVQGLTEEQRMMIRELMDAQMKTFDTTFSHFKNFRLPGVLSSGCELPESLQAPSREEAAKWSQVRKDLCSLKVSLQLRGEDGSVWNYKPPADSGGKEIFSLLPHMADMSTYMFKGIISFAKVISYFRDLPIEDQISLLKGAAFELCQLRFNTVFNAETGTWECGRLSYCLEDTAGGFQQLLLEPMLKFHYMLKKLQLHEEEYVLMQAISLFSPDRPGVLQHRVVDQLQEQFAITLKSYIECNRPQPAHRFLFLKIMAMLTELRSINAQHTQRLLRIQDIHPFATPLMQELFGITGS
Chain of Peroxisome proliferator-activated receptor gamma (Homo sapiens) (P37231 whole entry, looked up, the tested form may be a part): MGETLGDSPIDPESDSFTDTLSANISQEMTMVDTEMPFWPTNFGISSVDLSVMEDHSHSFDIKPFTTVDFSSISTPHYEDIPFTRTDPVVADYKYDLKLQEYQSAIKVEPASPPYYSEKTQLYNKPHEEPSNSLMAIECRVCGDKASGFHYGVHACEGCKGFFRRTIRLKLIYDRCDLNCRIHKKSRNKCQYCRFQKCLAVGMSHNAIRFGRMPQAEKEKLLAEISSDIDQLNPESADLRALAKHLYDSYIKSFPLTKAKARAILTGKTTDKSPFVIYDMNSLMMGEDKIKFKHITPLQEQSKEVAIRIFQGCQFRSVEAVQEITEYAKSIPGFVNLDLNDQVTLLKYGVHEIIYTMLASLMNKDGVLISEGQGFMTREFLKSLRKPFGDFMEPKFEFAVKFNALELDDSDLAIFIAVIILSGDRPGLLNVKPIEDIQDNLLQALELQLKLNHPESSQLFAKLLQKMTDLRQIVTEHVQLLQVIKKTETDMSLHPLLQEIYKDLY

COc1ccc(C(=O)c2ccccc2)c(O)c1
inactive: [2] | [3] | [4] | [7] | [9] | [10]
active: [1] 20 µM | [5] 33.1 µM | [6] 27.3 µM | [8] 28.7 µM | [11] 0.185 µM | [12] 27.8 µM

CC(CCC(=O)O)(c1ccc(O)cc1)c1ccc(O)cc1
inactive: [1] | [2] | [3] | [4] | [13] | [7] | [14] | [9] | [10] | [12]

CC(C)c1cccc(C(C)C)c1N
inactive: [3] | [15] | [4] | [6] | [16] | [17] | [13] | [7] | [9] | [10]
active: [1] 33.1 µM | [8] 71.2 µM | [12] 38.2 µM

CC(C)CCCCCOC(=O)CS
inactive: [1] | [3] | [4] | [6] | [8] | [9] | [10] | [11] | [12]
active: [5] 19.5 µM

O=c1c(O)c(-c2ccc(O)cc2O)oc2cc(O)cc(O)c12
inactive: [18] | [2] | [19] | [15] | [5] | [6] | [13] | [7] | [8]

O=C1CCCCCCCCCCCN1
inactive: [1] | [2] | [3] | [4] | [16] | [9] | [10] | [12]
active: [6] 5.31 µM | [8] 33.8 µM

CCCCC(CC)COC(=O)/C=C/c1ccc(OC)cc1 (stereo not drawn)
inactive: [18] | [2] | [19] | [15] | [5] | [6] | [17] | [13] | [7] | [8] | [14]

Clc1cccnc1
inactive: [18] | [2] | [19] | [15] | [16] | [13] | [7]

c1ccc2sc(SSN3CCOCC3)nc2c1
active: [1] 5.26 µM | [3] 20 µM | [4] 0.828 µM | [5] 23.2 µM | [6] 45.3 µM | [9] 11.8 µM | [20] 4.41 µM | [12] 5.37 µM
inactive: [8] | [14] | [10]

CCOC(=O)C1=NOC(c2ccccc2)(c2ccccc2)C1
inactive: [1] | [3] | [17] | [13] | [7] | [9] | [12]
active: [4] 28.4 µM | [5] 100 µM | [10] 0.129 µM

C=CC(=O)OCCCCCCCC(C)C
active: [4] 9.67 µM | [5] 27.1 µM | [9] 20 µM | [10] 0.719 µM
inactive: [1] | [2] | [3] | [7] | [8] | [12]
